Experimental data from article PMC5540273 (PLoS ONE, 2017).

system: NEK2; conditions: concentration: 1 μM, replicates: in singlicate; n = 1
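Further: KINOMEscan kinase panel screen.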

| Compound | %Inh [%] |
| --- | --- |
| O=c1[nH]cc(-c2ccc(N3CCOCC3)cc2)c2sc(-c3cn[nH]c3)cc12 [GSK2276055] | 19 |
| COC(=O)Nc1nc2cc(Oc3ccc(NC(=O)Nc4cc(C(F)(F)F)ccc4F)cn3)ccc2[nH]1.Cl.Cl [GW681170] | 0 |
| Cl.Cl.NCC(NCc1ccc(-c2ccnc3[nH]ccc23)s1)c1ccccc1 (stereo not drawn) [GSK1321565] | 0 |
| CCS(=O)(=O)c1ccc(OC)c(Nc2nccc(-c3c(-c4cccc(NC(=O)c5c(F)cccc5F)c4)nn4ncccc34)n2)c1 [GSK326180] | 4 |
| COc1cccc(-c2ccc3c(NC(=O)C4CC4)n[nH]c3n2)c1 [SB-710903] | 0 |
| CSc1cccc2c(-c3ccncn3)c(-c3ccc(F)cc3)nn12 [GW514786] | 0 |
| COc1cc2c(cc1OCCN1CCNCC1)ncc1c3ccc(C#N)cc3[nH]c21 | 41 |
| Cn1cc(-c2ccc3c(c2)CCN3C(=O)Cc2cccc(F)c2)c2c(N)ncnc21 [GSK2603358] | 73 |
| C[C@@H](Oc1cc(-n2cnc3cc(-c4ccnc(NCCS(C)(=O)=O)c4)ccc32)sc1C(N)=O)c1ccccc1Cl [GSK907232] | 98.8 |
| COc1cccc(C(=O)Nc2cccc(Oc3ccc4nc(NC(=O)C5CC5)cn4n3)c2)c1 | 8 |
| Cl.c1ccc(-c2ccc3c(Nc4ccc5[nH]ncc5c4)ccnc3c2)nc1 [GW440137] | 0 |
| Cn1cc(-c2[nH]c3cc(NC(=O)[C@H](N)C4CCCCC4)cc4c3c2C=NNC4=O)cn1 | 21 |
